High-throughput results: PubChem BioAssay, National Center for Advancing Translational Sciences (NCATS)
Sampled rows, rich in hits. Any-hit rate of the full collection: about 7.3%.
Tau fibril FP = tau fibrillization inhibition (FP) | 280,000 compounds, 0.39% hits | AID 1468 | Potency, µM (highest dose often 57.7 µM), most hits filed as inhibitors | P10636 | K18 P301L tau heparin fibrillization, Alexa594 FP, 6 h; note: nearly all actives have a fitted effect of over 55% in size
Target sequence (P10636 561-689 P618L limits assumed): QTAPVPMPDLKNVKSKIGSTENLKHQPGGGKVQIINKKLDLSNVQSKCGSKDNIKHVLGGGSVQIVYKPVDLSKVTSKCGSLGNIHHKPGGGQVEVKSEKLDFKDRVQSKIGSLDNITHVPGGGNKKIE
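K18 P301L tau (15 uM unlabeled/0.24 uM Alexa 594-labeled, final) + compound + heparin 20 uM final; 100 mM NaOAc pH 7; 6 hr 37 C; ThT 30 uM final added, 1 hr RT; FP ex 555/em 632 nm.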
RORg inh = inhibitors of mouse ROR gamma transcriptional activity; P51450; Drosophila S2 Gal4-RORgamma UAS-luciferase reporter, 20 h; Potency, µM (titrated, usually from 53.6 µM), hits mostly inhibitors; 310,000 compounds, 5.4% hits; note: nearly all actives have a fitted effect of over 60% in size
Target sequence (P51450 whole entry, looked up, the tested form may be a part): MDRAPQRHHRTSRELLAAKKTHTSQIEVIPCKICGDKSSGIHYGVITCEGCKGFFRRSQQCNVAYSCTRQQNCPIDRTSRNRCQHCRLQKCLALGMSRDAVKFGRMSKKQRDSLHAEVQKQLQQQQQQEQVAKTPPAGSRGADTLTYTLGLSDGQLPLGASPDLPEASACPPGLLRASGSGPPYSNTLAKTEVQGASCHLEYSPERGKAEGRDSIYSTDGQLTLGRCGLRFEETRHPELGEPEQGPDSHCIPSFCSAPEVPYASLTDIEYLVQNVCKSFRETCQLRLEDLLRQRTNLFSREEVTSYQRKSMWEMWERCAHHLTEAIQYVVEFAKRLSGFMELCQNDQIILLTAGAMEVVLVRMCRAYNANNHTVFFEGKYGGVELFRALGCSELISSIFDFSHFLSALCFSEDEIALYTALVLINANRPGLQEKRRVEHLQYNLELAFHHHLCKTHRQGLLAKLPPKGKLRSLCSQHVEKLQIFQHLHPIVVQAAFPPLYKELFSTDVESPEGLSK
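Using a luciferase readout, inhibitors were identified by reduced reporter activity in Drosophila cells coexpressing a copper-inducible Gal4–ROR gamma fusion and UAS-driven Photinus luciferase, incubated 20 hr after 700 uM copper sulfate.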
VP16 counter = inhibits Gal4-VP16 luciferase reporter, ROR gamma counter-screen; Drosophila S2 Gal4-VP16 UAS-luciferase, luminescence, 20 h; 310,000 compounds, 3.5% hits; AID 2546; Potency, µM (titrated, usually from 53.6 µM), most hits filed as inhibitors;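 note: Gal4-VP16 expression switched on by copper sulfate through the metallothionein promoter; nearly all actives have a fitted effect of over 50% in size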
Tau fluor cs = counter-screen for tau fibril formation inhibitors | tau K18 P301L Alexa594 fluorescence, heparin fibrillization | AID 1463 | Potency, µM (series often up to 57.7 µM) | 280,000 compounds, 0.93% hits; note: nearly all actives have a fitted effect of over 55% in size
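Human tau K18 P301L (15 uM unlabeled, 0.24 uM Alexa 594-labeled) in 100 mM sodium acetate pH 7 with 20 uM heparin, 6 hr at 37 C. ThT 30 uM added, 1 hr ambient; Alexa 594 FP and total fluorescence read at 555/632 nm.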
Tau ThT inhib = tau fibrillization inhibition (ThT binding); recombinant tau K18 P301L, heparin-induced fibrillization, ThT fluorescence; Potency, µM (series often up to 57.4 µM), actives largely listed as inhibitors; 270,000 compounds, 2.1% hits; note: nearly all actives have a fitted effect of over 55% in size
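ThT emission at 510 nm, taken 1 hr after adding 30 uM dye, quantifies aggregates formed when 20 uM heparin acts on human tau K18 P301L for 6 hr at 37 C.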
A number is an active result; 0 = inactive; ? = inconclusive; - = not tested or not shown; ! = repeats disagree; [ ] = dose if it differs, or a comment. Calls come from the whole dose curve; as a rule, active = well fitted curve in the direction sought with a large enough effect; inconclusive = small, poorly fitted or top-dose-only effect, or another doubt; inactive = no such curve, though single readings can be large; an effect the other way counts as inactive or inconclusive.

SMILES | Tau fibril FP | RORg inh | VP16 counter | Tau fluor cs | Tau ThT inhib
S=C1Nc2ccccc2Sc2ccccc21 | 0 | 2µM | 5µM | 0 | 0
O=C(c1ccccc1)C(CN1CCCC1)c1ccccc1 (configuration not stated) | 0 | 5.62µM | 4.47µM | 0 | 0
Clc1ccc(C2(Cn3cncn3)OCCO2)c(Cl)c1 | - | 0 | 0 | - | -
OC(c1cccc(Cl)c1)(c1cccc(Cl)c1)C1CN2CCC1CC2 (configuration not stated) | 0 | 6.3µM | 11µM | 0 | 0
c1cncc(C2Nc3cccc4cccc(c34)N2)c1 | ? | ? | 0 | 14.1µM[quencher] | 12.6µM
O=C(Cc1cc(=O)[nH][nH]1)N/N=C/c1cccc2ccccc12 | ? | 0 | 0 | ? | 3.16µM
COC1=CC(=O)O[C@H](/C=C/c2ccc3c(c2)OCO3)C1 | - | 0 | 0 | - | -
CN1C(=O)NC(=O)/C(=C\C=C\c2ccccc2[N+](=O)[O-])C1=O | ? | 10µM | ? | 0 | 25µM
O=C(Nc1cccc(C(F)(F)F)c1)OC1CN2CCC1CC2 (configuration not stated) | - | 0 | 0 | - | -
COc1ccc(C2=C(C(C)=O)Sc3nnc(-c4ccc(C)cc4)n3N2C(C)=O)cc1OC | 0 | - | - | ? | ?
COC(=O)C(O)(c1ccc(NC(=O)Oc2ccccc2)cc1)C(F)(F)F (configuration not stated) | 0 | ? | 0 | 0 | 0
Cc1cccc(N=Nc2ccc(N(C)C)cc2)c1 | - | 7.94µM | 12.6µM | - | -
C[C@]12CC[C@@H]3c4ccc(OC(=O)N(CCCl)CCCl)cc4CC[C@H]3[C@@H]1CC[C@@H]2O | - | 0 | 0 | - | -
CC1=CC(c2ccccc2)NC(=S)N1 (configuration not stated) | 0 | 11.2µM | ? | 0 | 0
CCCc1cc(N2CCN(c3cccc(C)c3C)CC2)n2cnnc2n1 | 0 | - | - | 0 | ?
CCCCC(=O)N/N=C/c1c(O)n(CC)c(=S)[nH]c1=O | 0 | 11µM | ? | 0 | 0
CC1CCCCC1n1c(-c2cccnc2)n[nH]c1=S (configuration not stated) | 0 | 10µM | ? | 0 | 0
CCCCC(=O)N/N=C/c1c(O)n(CCc2ccccc2)c(=O)[nH]c1=O | 0 | 10µM | 0 | 0 | 0
N#Cc1c(/N=C/c2c(O)n(Cc3ccco3)c(=O)[nH]c2=O)sc2c1CCCC2 | ? | 0 | 0 | 0 | 20µM
[Hg+][c]1ccccc1 | - | ? | 2.82µM | - | -
Nn1c(COc2ccc(Cl)cc2)n[nH]c1=S | 0 | ? | 0 | 0 | 0
Cc1ccc(N2C(=O)/C(=C/c3ccc(CN(CCC#N)S(C)(=O)=O)o3)C(=O)NC2=S)cc1C | ? | 0 | 0 | 0 | 18µM
CN(C)C(CSC(N)=O)CSC(N)=O | - | 0 | 0 | - | -
CCOP(=S)(OCC)Oc1ncn(-c2ccccc2)n1 | - | 0 | ? | - | -
Cc1cccc(N2C(=O)/C(=C/c3ccc(CN(CCC#N)S(C)(=O)=O)o3)C(=O)NC2=S)c1 | ? | 0 | 0 | 0 | 25µM
SMILES | Tau fibril FP | RORg inh | VP16 counter | Tau fluor cs | Tau ThT inhib
O=C(Nc1ccccc1)c1ccccc1I | - | 0 | 0 | - | -
C[C@]12CC[C@H]3[C@@H](CCC4=CC(=O)CC[C@@H]43)[C@@H]1CC[C@@H]2O | 0 | 0 | 0 | 0 | 0
Cc1cccc(N2C(=O)NC(=O)/C(=C/c3ccc([N+](=O)[O-])o3)C2=O)c1 | 0 | 0 | ? | 0 | 0
Cc1ccc(C(=O)Nc2c(C(=O)Nc3ccc(C)c(C)c3)sc3nc(C)cc(C)c23)cc1 | 0 | - | - | ? | ?
CC1OC(=O)C(C(C)C)NC(=O)C(C(C)C)OC(=O)C(C(C)C)NC(=O)C(C)OC(=O)C(C(C)C)NC(=O)C(C(C)C)OC(=O)C(C(C)C)NC(=O)C(C)OC(=O)C(C(C)C)NC(=O)C(C(C)C)OC(=O)C(C(C)C)NC1=O (configuration not stated) | 0 | 0.25µM | 0.56µM | 0 | 0
CC(C)c1oc(=O)cc2c1[C@@H](O)[C@H]1OC(=O)[C@@]3(C)CC[C@@H](O)[C@@]2(C)C13 (some centres not stated) | 0 | 20µM | 5.01µM | 0 | 0
CC1CN(c2ccc([N+](=O)[O-])c3cccnc23)CC(C)N1 (configuration not stated) | 0 | 0 | 0 | 0 | 0
C=CCC1(C(C)CCC)C(=O)N=C(S)NC1=O (configuration not stated) | 0 | 10µM | 0 | 0 | 0
O=C1C=CC(=O)C=C1 | 0 | 11µM | 0 | 0 | 0
Cc1ccc(C=C2C(Cl)=C(Cl)C(Cl)=C2Cl)cc1 | ? | 0 | 0 | ? | 16µM
COc1cc(/C=C/[N+](=O)[O-])ccc1OC(=O)c1cccnc1 | - | 6.3µM | 3.5µM | - | -
Cc1c(C(=O)c2cccc3ccccc23)c2cccc3c2n1[C@@H](CN1CCOCC1)CO3 | 0 | 0 | 0 | ? | 0
O[N+]1=CC=CCC1=S.On1ccccc1=S.[Zn] | ? | 0.316µM | 0.501µM | 0 | ?
CC(Cl)(Cl)Cl | - | 0 | 0 | - | -
O=C(Nc1nnc(-c2ccco2)o1)c1cccc2ccccc12 | 0 | 0.0316µM | 0 | 0 | 0
N#CC(Br)Br | - | 2.5µM | 0 | - | -
COc1ccc(OCc2n[nH]c(=S)n2Cc2ccco2)cc1 | 0 | 5.6µM | ? | 0 | 0
C/C(=N\Nc1ccccc1)c1c(O)[nH]c(=O)[nH]c1=O | 0 | 0 | 0 | 0 | -
O=C(CSc1nnc(NC(=O)c2ccccc2[N+](=O)[O-])s1)NCc1ccco1 | - | ? | 0 | - | -
C(CCOCC1CO1)COCC1CO1 (configuration not stated) | - | 0 | 0 | - | -
COc1ccc(N/N=C/c2c(O)n(-c3ccc(C)c(C)c3)c(=O)[nH]c2=O)cc1 | ? | 0 | 0 | 0 | 17.8µM
CCNCCNc1ccc([N+](=O)[O-])c2cccnc12 | 0 | 2.8µM | 20µM | 0 | ?
Cc1ccc(NC(=O)c2snnc2C)cc1Cl | 0 | 0 | 0 | 0 | 0
O=c1c2ccccc2nc(-c2ccco2)n1-c1ccccc1 | 0 | 0 | 0 | 0 | 0
CCCC(C)C1(CC)C(=O)NC(=O)N=C1N (configuration not stated) | 0 | 0[10 µM] | 0 | 0 | 0
SMILES | Tau fibril FP | RORg inh | VP16 counter | Tau fluor cs | Tau ThT inhib
COc1ccc(Nc2c(-c3cc(Br)ccc3O)nc3ncccn23)cc1OC | 0 | - | - | 8.91µM[quencher] | ?
O=C(CN1CCCCC1)c1ccc(F)cc1 | 0 | 0 | 0 | 0 | 0
CN(C)S(=O)(=O)c1ccc(C(=O)NNc2nc(-c3ccccc3)c3cc(Br)ccc3n2)cc1 | 0 | 7.08µM | ? | 0 | 0
COc1ccc2[nH]cc(CCN)c2c1 | 0 | 0 | 0 | 0 | ?
Oc1c(Cl)cccc1Cl | - | 0 | 0 | - | -
[CH3][Hg][Cl] | - | 0.89µM | 0.71µM | - | -
C=C(C)C1CCC(C)=CC1c1c(OC)cc(C)cc1OC (configuration not stated) | - | 0 | 0 | - | -
